# Screening data from PubChem BioAssay.
# A selection: hits, their analogues and other compounds. The true share with any hit is near 7.9%.
# HCMV antiviral: blocks human cytomegalovirus replication. HFF cells, HCMV-luciferase reporter, 72 h; active compounds read low. activity change, negative = inhibition, % at 57.5 µM. 410,000 tested, 4.5% active; in the data active = activity change below about -60%; inconclusive = no clear call, values can overlap the other calls; inactive = above about -39%
#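 Luciferase read-out from HCMV-luciferase-infected HFFs (MOI 1 PFU/cell) 72 h post infection at 37C; compounds added after 16 h cell attachment; activity normalized between buffer-only basal and Salinomycin (10uM) inhibitor controls.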
# FMDV antiviral: antivirals against foot and mouth disease virus. FMDV antiviral cell-based qHTS. Potency, µM (titrated, usually from 57.9 µM), most hits filed as inhibitors. 410,000 tested, 1.2% active; calls by dose curve; tested in HEK293T cells; note: read-out not given here; nearly all actives have a fitted effect of over 45% in size
# MARV entry inh: blocks Marburg virus binding to or entry into cells; Marburg virus pseudotyped entry inhibition, cell reporter; 300,000 tested, 1.8% active; Potency, µM (highest dose often 37.8 µM), actives largely listed as inhibitors; calls by dose curve; tested in HEK293 cells
# HCV inh: HCV inhibition | Huh7.5.1 HCVcc-Cre infection, luciferase reporter, 44 h | Potency, µM (titrated, usually from 41.8 µM), actives largely listed as inhibitors | 340,000 tested, 3.4% active | AID 651820; active = well fitted inhibition curve with a large enough effect; inconclusive = small, poorly fitted or top-dose-only effect, or another doubt; inactive = no such curve, though single readings can be large or run the other way
#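 Infectious HCV cell culture screen: compound-treated cells (1,000/well, pre-plated 4 h) are infected with HCVcc-Cre at roughly 0.5 moi and grown 44 h. Infection is quantified by luciferase signal after 15 min substrate incubation at room temperature.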
# Lassa entry inh: inhibitors of Lassa virus binding or cell entry; Lassa virus pseudotype entry inhibition, cell reporter; Potency, µM (series often up to 37.9 µM), usual class: inhibitors; 300,000 tested, 1.2% active; AID 540256; calls by dose curve; tested in HEK293 cells; note: nearly all actives have a fitted effect of over 50% in size
# Hits are given with their value; . = inactive; ? = inconclusive; / = not tested or not shown.
SMILES,HCMV antiviral,FMDV antiviral,MARV entry inh,HCV inh,Lassa entry inh
CCOc1ccccc1N1CCN(C(=O)c2cccs2)CC1,.,.,.,.,.
CCCc1nn(C)c(C(=O)Nc2cccc(Cl)c2)c1Cl,-64,.,.,?,.
CN(C)c1ccc(C(CNC(=O)c2ccccc2)N2CCc3ccccc32)cc1 (centres undefined),.,.,/,/,.
CC(=O)c1ccc(F)c(-c2cc(C)cc3c2OC(CNC(=O)C2CCCCN2C)C3)c1 (centres undefined),/,.,/,/,/
Cc1cc(C)c(S(=O)(=O)NCCc2sc3nc(-c4ccc(F)cc4)nn3c2C)c(C)c1,-60,.,/,/,.
CC1(C)CC(=O)C(C=NCCN2CCN(CCc3ccccc3)CC2)=C(O)C1,.,.,?,11.2µM,.
Cn1cc(CN2CCCC(C(=O)c3ccc(-c4ccccc4)cc3)C2)cn1 (centres undefined),.,.,/,14.1µM,/
C#Cc1cccc(-n2nnc(C(=O)OC)c2-c2ccccc2)c1,-102.0,?,.,.,.
OC(CNCCC(c1ccccc1)c1ccccc1)COc1ccccc1 (centres undefined),?,.,?,12.6µM,?
COc1ccc2c(c1)N(C)/C(=C/c1cccc[n+]1C)S2,-99.3,?,.,3.55µM,/
Cc1cc2[nH]c(=O)c(=O)[nH]c2cc1S(=O)(=O)N1CCC(C)CC1,.,.,/,.,/
Oc1ccc(-c2nc3ccccc3s2)cc1,.,.,/,.,/
CC(NC(=O)c1ccco1)C(=O)OCc1cccc(C(F)(F)F)c1 (centres undefined),.,.,/,.,/
CCOC(=O)c1c(C)c(C)n(Cc2cccc(OC)c2OC)c1C,-85.0,?,.,?,.
C=CCn1c(SCC(=O)Nc2sccc2C(N)=O)nc2ccc(Cl)cc2c1=O,-82,?,?,7.9µM,?
COc1ccc(Cc2nc3ccc(C(=O)NCCc4ccc(Cl)cc4)cc3o2)cc1,.,.,/,/,?
COc1ccc(-c2c(C)nn3c(N4CCCCCC4)cc(C)nc23)cc1OC,-61.4,.,?,11.2µM,.
CCN1C(=O)NC(c2ccccc2)C(C(=O)OC)=C1C (centres undefined),/,/,.,/,/
CCN1CCN(CC(=O)c2c(C)n(Cc3ccccc3)c3ccc(OC)cc23)CC1,.,.,?,?,.
O=S(=O)(NC1CCCC1)c1ccccc1Br,-97,.,/,.,/
CCOc1cccc(C2CC(=O)Nc3cc4c(cc32)OCCO4)c1 (centres undefined),.,.,2.24µM,/,?
COc1cccc(C(=O)NNC(=O)C(=O)N2CCCCC2)c1,-67.4,.,.,.,.
Cc1ccc(S(=O)(=O)CCc2nc3ccccc3n2CCC#N)cc1,-80.8,.,.,?,.
Cc1nc(SCC(=O)Nc2sccc2C(N)=O)c2c(C)c(C)sc2n1,.,?,/,/,/
Cc1ccc(S(=O)(=O)c2ncccc2[N+](=O)[O-])cc1,-101.5,20µM,/,?,/
SMILES,HCMV antiviral,FMDV antiviral,MARV entry inh,HCV inh,Lassa entry inh
Cc1ccccc1-c1nc(S(=O)(=O)c2ccc(Br)cc2)c(NCc2cccnc2)o1,.,.,?,11.2µM,.
COc1cccc(N2CC(NC(=O)c3ccc(S(=O)(=O)N4CCOCC4)cc3)CC2=O)c1 (centres undefined),.,.,/,/,.
N#Cc1ccccc1NC(=O)CSC1=Nc2ccccc2C2CC=NN12 (centres undefined),-60.1,?,.,.,.
O=C(CCN1CCOCC1)NCc1ccccc1,.,.,/,.,/
COc1ccc(Cl)cc1C1=NOC2(CCC2)C(=O)N1Cc1cccc(C#N)c1,.,.,/,/,/
Cc1ccccc1/C(N)=N/OC(=O)c1ccc(F)cc1,-90.2,.,/,?,/
Cc1ccc(-c2nc3ccccc3c(=O)n2-c2cc(C)ccn2)cc1,.,.,.,/,.
CCC(C)(C)NC(=O)c1ccc(S(=O)(=O)N(C)c2ccccc2OC)cc1,.,.,.,?,.
C=CCn1c(SCN2C(=O)c3ccccc3C2=O)nc2ccc(Cl)cc2c1=O,.,16µM,.,.,.
Cc1ccc(/C=N/Nc2ccnc3cc(Cl)ccc23)c(C)c1,-76.0,39.8µM,?,10µM,?
O=c1c(C=Nc2ccc(Oc3ccccc3)cc2)c[nH]n1-c1cccc(Cl)n1,-64.9,.,.,.,?
O=C(Nc1ccc(CN2CCOCC2)cc1)c1cc2ccccn2n1,.,.,?,.,6.51µM
Cc1ccc2nc(-c3ccc(-c4ccccn4)s3)cn2c1,.,.,?,?,?
CNC(=S)N/N=C/c1cc(Br)c(OCc2ccncc2)c(OC)c1,.,.,/,.,/
COc1cccc(-n2ncc3c(NN=Cc4ccncc4)ncnc32)c1,/,/,/,/,.
Nc1cc(-c2ccc(Br)cc2)nn1Cc1ccccc1,-76.8,.,.,1.26µM,?
O=c1[nH]c(-c2ccccc2)ncc1OCc1ccccc1,-62.6,.,?,.,.
COC(=O)c1cc2occc2n1CC(=O)Nc1ccc(C)cc1C,-62.6,.,.,?,.
O=C(N/N=C/c1c(O)ccc2ccccc12)c1cccnc1,-98,.,?,5µM,?
COc1ccc(Nc2nc(-c3ccccc3)nc3ccccc23)cc1S(=O)(=O)N1CCOCC1,-60.2,?,/,22.4µM,/
Cc1cc(-n2c(SCc3ccccc3F)nc3[nH]ncc3c2=O)ccc1Cl,-63.8,.,/,/,.
Cc1nc2cc(NC(=O)[C@@H]3C[C@@H](Sc4ccccn4)CN3Cc3cccc(F)c3)ccc2s1,/,.,/,/,/
Cc1c(/C=N/NC(=O)c2cccs2)c2ccccc2n1Cc1ccccc1Cl,-81,.,2.9µM,?,4.1µM
Nc1cc2sc(-c3ccc(C(=O)O)cc3)nc2cc1Cl,.,.,13µM,.,13µM
O=C(Nc1cnn(Cc2ccc(Cl)cc2)c1)c1ccc([N+](=O)[O-])cc1,.,?,11.2µM,.,?
SMILES,HCMV antiviral,FMDV antiviral,MARV entry inh,HCV inh,Lassa entry inh
Cn1cc(CN2CCCC(C(=O)c3ccc(-c4ccccc4)c(F)c3)C2)cn1 (centres undefined),.,.,?,?,.
CCCCn1cnc2c([nH]c3cc(OC)ccc32)c1=O,.,.,.,?,?
COc1ccc(C)cc1N(C(=O)c1snc(C(N)=O)c1N)C(C(=O)NC1CCCCC1)c1ccc(C)o1 (centres undefined),?,.,11µM,?,?
Cc1ccc(F)c(S(=O)(=O)NC(=O)C2(C)CCN2C(=O)Cc2cc(F)ccc2F)c1 (centres undefined),.,.,/,/,/
O=C(Nc1cnn(Cc2ccc(Cl)c(Cl)c2)c1)C12CC3CC(CC(C3)C1)C2,.,.,13µM,?,?
CCOc1ccc2c(c1)C(C)=CC(C)(C)N2S(=O)(=O)c1ccc(C)cc1,-79.1,.,2.82µM,.,?
CC(=O)Nc1ccc(C(=O)N2CCCC(n3cc(C(=O)NCC(C)C)nn3)C2)cc1 (centres undefined),/,.,/,/,/
COC(=O)c1cc2oc(C)cc2n1CC(=O)Nc1ccc(C)c(C)c1,.,.,.,3.98µM,?
O=S(=O)(c1ccc2c(c1)OCCO2)N1CCC(c2nc3ccccc3[nH]2)CC1,.,?,?,.,.
O=C(Nc1ccccc1)N1CC2(CCN(C(=O)c3ccco3)CC2)C1,/,.,/,/,/
CN(C)N=C1c2cc(S(=O)(=O)N(C)C)ccc2-c2ccc(S(=O)(=O)N(C)C)cc21,.,.,/,?,/
Cc1cc(C)c2c(ccc3cccc[n+]32)c1,?,?,?,1µM,.
COc1cccc(/C=N/NC(N)=S)c1OCc1ccccc1Cl,-78,?,?,?,.
